# Screens from PubChem.
# This is one part of a sample in which hits are shown more often than they occur.
# Shiga inhibitor: A qHTS for Small Molecule Inhibitors of Shiga Toxin; inhibition, % at 38.7 µM; Vero cells, Shiga toxin protein synthesis inhibition reporter; 9.2% of 290,000 active; in the data active means inhibition mostly above about 28%, no sharp cut-off; inactive means mostly below about 43%; further: 0% is about no effect
# AmpC inh detg: qHTS Inhibitors of AmpC Beta-Lactamase (assay with detergent); 0.041% of 370,000 active; AmpC hydrolysis of nitrocefin, absorbance 480 nm, 0.01% Triton; AID 485294, 2010; Potency, µM (doses to about 114 µM), for inactives: at the highest dose activity change, negative = inhibition, most hits filed as inhibitors;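 further: potency means the concentration at half of the fitted maximal effect; 0% = no-compound wells and -100% = no-enzyme wells; nearly all actives have a fitted effect of over 25% in size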
# Target sequence (P00811 whole entry, looked up): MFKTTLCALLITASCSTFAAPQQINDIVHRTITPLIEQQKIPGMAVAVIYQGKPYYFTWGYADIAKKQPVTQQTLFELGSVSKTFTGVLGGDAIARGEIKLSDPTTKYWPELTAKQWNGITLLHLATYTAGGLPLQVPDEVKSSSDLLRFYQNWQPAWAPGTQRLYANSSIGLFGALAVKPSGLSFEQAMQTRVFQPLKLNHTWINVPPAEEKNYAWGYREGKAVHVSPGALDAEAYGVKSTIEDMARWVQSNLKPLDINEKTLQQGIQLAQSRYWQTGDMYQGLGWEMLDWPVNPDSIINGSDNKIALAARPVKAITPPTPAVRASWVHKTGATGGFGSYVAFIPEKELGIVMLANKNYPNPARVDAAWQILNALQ
#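 AmpC (5.3 nM in the dispensed reagent) in 20 mM phosphate pH 7.0 with 0.01% (detergent screen) or 0.0001% Triton X-100 was preincubated with compounds for 15 min at room temperature. Nitrocefin was then added from an 800 uM solution, and hydrolysis was followed at 480 nm.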
# NS1 inh: qHTS Assay for Inhibitors of Influenza NS1 Protein Function; Potency, µM (series often up to 46.1 µM), for inactives: at the top dose activity, positive = more growth; 0.4% of 270,000 active; AID 2326, 2010; calls by dose curve; further: potency means the concentration at half of the fitted maximal effect; actives are rising curves; nearly all actives have a fitted effect of over 50% in size
#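 Recovery from NS1-induced slow growth read by OD600 in budding yeast switched to galactose assay medium (pH 6.0, -URA) at 1:100 dilution. Compound 23 nl per well; the matching strain lacking NS1 serves as control.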
# AmpC inh no detg: qHTS Inhibitors of AmpC Beta-Lactamase (assay without detergent); P00811; AmpC nitrocefin hydrolysis, absorbance 480 nm, 0.0001% Triton; Potency, µM (highest dose often 57.1 µM), inactives show top-dose activity change, negative = inhibition, hits mostly inhibitors; 0.52% of 330,000 active; AID 485341, 2010;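 further: potency means the concentration at half of the fitted maximal effect; plate controls were no compound for no effect and no enzyme for full effect; nearly all actives have a fitted effect of over 20% in size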
#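 AmpC (5.3 nM in the dispensed reagent) in 20 mM phosphate pH 7.0 with 0.01% (detergent screen) or 0.0001% Triton X-100 was preincubated with compounds for 15 min at room temperature. Nitrocefin was then added from an 800 uM solution, and hydrolysis was followed at 480 nm.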
# CHX counter: Cycloheximide Counterscreen for Small Molecule Inhibitors of Shiga Toxin; cell reporter, cycloheximide protein synthesis inhibition counterscreen; 12% of 300,000 active; AID 2314, 2010; max response, %; in the data active means max response mostly above about 13%, no sharp cut-off; inactive means mostly below about 14%; further: read at 38.3 µM for the half of the compounds with a filed dose; 0% is about no effect
# Numbers without * were called inactive; ? = inconclusive; / = not tested or not shown; + = active, no number; ! = not active in a repeat; [ ] = dose if it differs, or a comment. Unless noted, the call rests on the fitted dose curve; in most records, active means well fitted curve in the direction sought with a large enough effect; inconclusive means small, poorly fitted or top-dose-only effect, or another doubt; inactive means no such curve, though single readings can be large; an effect the other way counts as inactive or inconclusive.
SMILES,Shiga inhibitor,AmpC inh detg,NS1 inh,AmpC inh no detg,CHX counter
O=C(/C=C/c1ccco1)N1CCN(c2ncccn2)CC1,92*,4%,4%,-12%,19*
O=C(Nc1nc2ccccc2s1)C1c2ccccc2Oc2ccccc21,-13,?,-2%,-22%,-3
COc1cc(O)c(C(=O)O)c(CCc2ccccc2)c1,/,/,/,-24%,/
Cc1ccccc1C(=O)Nc1nnc(SCC(=O)NC2CC2)s1,64*,11%,-10%,-19%,30*
Nc1nc(Cl)cc(Oc2ccc([N+](=O)[O-])cc2)n1,-8,1%,4%,-7%,-2
COc1cccc2cc(/C(C)=N/Nc3nc(-c4cc(C)ccc4C)cs3)c(=O)oc12,-1,-6%,2%,?,1
COc1cccc(/C=N/NC(=O)c2ccc(=O)n(C)c2)c1OC,3,7%,3%,-9%,-1
Cc1cc2ncc(-c3ncc(C(F)(F)F)cc3Cl)cn2n1,10,0%,-1%,?,15*
CC(=O)Nc1cccc(-c2cn3cccnc3n2)c1,/,-1%,/,/,/
Cc1ccc(-c2cn3ccc(C)cc3n2)cc1,/,18%,/,/,/
Cc1cccc2c1-c1sc(C(=O)N3CCCCC3)cc1CO2,41*,-14%,-112%,14%,30*
COc1ccccc1CC(=O)O/N=C(\N)Cc1cccc2ccccc12,-8,-2%,-22%,-28%,-4
Cc1ccccc1NC(=O)/C=C/c1cccs1,70*,?,/,-10%,28*
Cc1ccc(NC(=O)c2cc(-c3ccc(Br)s3)nc3ccccc23)cc1F,/,16%,/,/,/
CCOc1ccccc1NC(=O)CCS(=O)(=O)c1ccc2c(c1)oc(=O)n2C,/,27%,/,/,/
CCN=c1scc(-c2ccco2)n1/N=C/c1ccc(OC)c(O)c1,139*,-7%,-74%,/,54*
Cc1c(C)n(-c2ccccc2)c2ncnc(NCCCN(C)C)c12,-3,2%,5%,16%,-4
Cc1ccccc1N1CC(c2nc3ccccc3n2Cc2ccc(Br)cc2)CC1=O (stereo not drawn),/,19%,/,/,/
COc1ccc(N2CCN(C(=O)CSc3ccccc3)CC2)cc1,32,-4%,-15%,/,17
O=C(c1ccc(F)cc1F)N1CCCN(c2nc(-c3ccccc3)ns2)CC1,19,1%,-12%,64%,1
CC(C)NC(=O)CSc1c2c(nc3ccccc13)CCCC2,-18,-5%,/,-5%,-4
O=C1CCCc2cc(S(=O)(=O)N3CCCC(C(=O)NCc4ccc(Cl)cc4)C3)ccc2N1 (stereo not drawn),/,6%,/,/,/
O=C(Nc1ccc2[nH]c3c(c2c1)CCCC3)c1ccco1,42*,0%,-36%,-3%,14*
C=CCC[C@H](Cc1ccc(F)cc1)C(=O)OC[C@H](C)NC(=O)[C@@H](CC=C)CC(=O)N[C@H](CO)Cc1ccccc1,/,/,/,30%,/
CC1=NN(c2ccc(Cl)cc2)C(=O)C1,-9,-2%,/,?,1
SMILES,Shiga inhibitor,AmpC inh detg,NS1 inh,AmpC inh no detg,CHX counter
Cn1c(-c2ccccc2)c(C#Cc2ccc(N)cc2)c2ccccc21,/,/,/,-8%,/
O=C(NCc1ccccn1)C1(C(F)(F)F)CC(CCCO)CCCO1 (stereo not drawn),-7,/,/,/,-1
CCOC(=O)CC1C(=O)NCCN1C(=O)c1ccc(Cl)cc1 (stereo not drawn),17,-21%,3%,-1%,-3
C/C(N)=C(/C#N)C(=O)COC(=O)c1cc2c(s1)CCC(C)C2 (stereo not drawn),93*,?,/,-31%[11.4 µM],68*
COc1ccc2cc3cc(C(=O)NCCN4CCc5ccccc5C4)sc3nc2c1,47*,?,-3%,-2%,21*
Cc1cc(C)nc(N/N=C/c2ccc(N3CCOCC3)cc2)n1,2,-1%,0%,-20%,-4
COc1ccc(C2C(C(=O)c3cccs3)=C(O)C(=O)N2c2cccc(C)n2)cc1OC (stereo not drawn),32*,1%,7%,-17%,19*
CCCNC(=O)c1cc(-c2ccco2)on1,120*,-10%,-5%,-14%,49*
CCOc1ccccc1NCc1nnc(-c2ccccc2)o1,11,4%,-18%,-2%,15*
O=C(NC(=O)N1CCN(c2ccc(F)cc2)CC1)c1ccccc1,32,-4%,1%,4%,20*
COc1cc(-c2nc(-c3ccc(Br)o3)no2)cc(OC)c1OC,-1,?,-17%,-11%,2
CNc1nc(-c2ccc3c(c2)CCN3C(=O)c2ccccc2F)cs1,95*,-1%,8%,-20%,54*
Cc1ccc(/C=C/C(=O)NCc2ccc(S(N)(=O)=O)cc2)o1,-5,0%,6%,-44%,-4
CC(C)(C)N1C(=O)c2ccc(C(=O)Nc3nccs3)cc2C1=O,57*,?,-61%,-24%,31*
CC1CCC(=C(C#N)c2nc(-c3cc4ccccc4oc3=O)cs2)CC1 (stereo not drawn),30*,-6%,12%,-26%,23*
COc1cc([N+](=O)[O-])ccc1NC(=O)CSc1nccn1C,-2,-8%,0%,-3%,15
CSc1ccccc1C(=O)NCCSc1ccccc1,27,-12%,-54%,-21%,29*
Cc1ccccc1/C=N/Nc1nc2ccccc2c(=O)n1O,75*,-2%,-9%,-21%,20*
C(=N\Nc1nc(-c2ccccc2)cs1)/c1ccco1,61*,-10%,1%,-31%,38*
COc1ccc(C(=O)OCC(=O)Nc2ccc(OC(F)F)cc2)c(OC)c1,-17,3%,-15%,-13%,-5
CCOC(=O)c1sc(NC(=O)Cc2ccc(C)cc2)nc1C,21,-1%,-2%,5%,14
O=C(c1ccco1)c1nc2c(n1O)CCCCC2,-13,?,-51%,-14%,-3
CN(C)c1cccc(C(=O)NCCCSc2ccccc2)c1,47*,-1%,0%,-50%,37*
COc1cc(/C=N/NC(=O)C(N)=O)ccc1OC(=O)c1cccs1,-8,4%,-5%,-12%,-2
COc1ccc(N(C)S(=O)(=O)c2cccc(C(=O)NC3CCC(C)CC3)c2)cc1 (stereo not drawn),52,-2%,-11%,-20%,16*
COc1ccc2nc3cc(Cl)ccc3c(Nc3cc(C(C)C)c(O)cc3C)c2c1,27*,-6%,-43%,-20%,8
Fc1cc2[nH]c(=S)[nH]c2c(Br)c1N1CCSCC1,47,3%,9%,-33%,9.2*
O=C(N/N=C/c1cccc([N+](=O)[O-])c1)c1cnccn1,+,-12%,5%,-32%,16
COc1cccc(N2CCN(C(=O)/C=C/c3ccco3)CC2)c1,60,7%,/,37%,41*
